What all share (assay): NCI-60 one-dose screen, 48 h (100 = growth as untreated, 0 = no growth, -100 = all killed)
Common to all, as to settings: 10 µM unless noted

Assay [1] has as its system SR leukemia.
The test system of assay [2] is RPMI-8226 leukemia.
Assay [3] has as its system OVCAR-8 ovarian.
Assay [4] deals with OVCAR-5 ovarian.
Assay [5] concerns OVCAR-4 ovarian.
The test system of assay [6] is SK-OV-3 ovarian.
Assay [7] has as its system IGROV1 ovarian.
The subject of assay [8] is OVCAR-3 ovarian.
The test system of assay [9] is HS 578T breast.
In assay [10] the test system is NCI/ADR-RES ovarian.

SMILES strings stand for the structures. About 83,000 compounds went through this panel and 20% of them were active in at least one assay; those are over-represented in the sample as a whole.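 Note: values are percent growth. 100 is the growth of untreated cells, values between 100 and 0 indicate rising inhibition; between -100 and 0 indicates cell death.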 A number with no mark means an inactive call. The source made the active and inactive calls. How the source made its calls: active means growth percent below 10; inactive means the rest.

Among the data in PubChem BioAssay (NCI) are growth values, retold here.

On to `O=C(/C=C/c1ccc(F)cc1)c1ccc(NC(=O)N2CCN(c3cc4c(cc3F)c(=O)c(C(=O)O)cn4C3CC3)CC2)cc1`, for which the growth was 71.9% in [1]; 98.6% in assay [2]; 90.8% in assay [3]; 96.9% in [4]; 98.2% in [5]; 99.4% in assay [6]. Further, the growth was 89.5% in assay [7], 97.6% in assay [8], 90.3% in assay [9] and 100% in assay [10].

Regarding `CC(=O)N1c2ccccc2NC2=C(C(=O)NC2(C)C)C1c1ccco1` (stereo not given), the growth was 29.1% in [1]; 63.1% in assay [2]; 100% in assay [3]; 95.1% in [4]; 93.8% in assay [5]; 95.6% in assay [6]. Further, the growth in assay [7] is 56.7%; in [8] it was 97.1%; in assay [9], 83.3%; in assay [10], 102%.

Turning to `NC(=NCCCOc1ccc(F)cc1)Nc1ccc(Cl)cc1`, the growth in assay [1] was 72%; in assay [2], 85.3%; in [3], 90.1%; in assay [4], 54.5%; in assay [5] it was 46%; in assay [6], 75.6%. Also, the growth in assay [7] is 30.9%; in assay [8], 89.6%; in assay [9], 81.9%; in assay [10] it was 77.3%.

On to `C[C@H]1[C@H](C)CC[C@]2(C(=O)NCC#CCN3CCN(C)CC3)CC[C@]3(C)C(=CC[C@@H]4[C@@]5(C)Cc6c([nH]c7ccccc67)C(C)(C)[C@@H]5CC[C@]43C)[C@H]12`, for which the growth in assay [1] is 4.29% (active); in assay [2], 67%; in assay [3], 90.2%; in assay [4], 94.4%; in [5], 83.2%; in [6], 86.9%. Further, the growth in [7] is 93.6%; in [8], 82.6%; in assay [9], 82.8%; in [10] it was 82.8%.

`COc1ccc(C(=O)c2cc(C)c(OC)c(C)c2)c(OC)c1N(C(=O)CCl)C(=O)CCl`: the growth in [1] was 21%; in [2] it was 17.7%; in assay [3], 10.3%; in assay [4] it was 29.2%; in assay [5], 44.9%; in assay [6], 2.36% (active). The growth in [7] was 13.8%; in assay [8] it was -6.63% (active); in [9] it was 23%; in assay [10] it was -37.1% (active).

Regarding `COc1cc2nc(-c3ccc(Cl)cc3)cc(OCCCN3CCCCC3)c2cc1OC`, the growth in [1] was 9.98% (active); in assay [2], 21%; in assay [3], 49.8%; in assay [4], 49.3%; in assay [5], 61.7%; in [6], 78.9%. Also, the growth was 33.2% in assay [7], 72% in assay [8], 62.1% in assay [9] and 46.4% in assay [10].

In the case of `COc1cc2c(c(OC)c1OC)CCC(c1cccc(NC(=O)c3cccc(Br)c3)c1)O2` (stereo not given), the growth in assay [1] was 84.2%; in assay [2], 78.2%; in assay [3], 93.6%; in [4], 98.5%; in assay [5], 83.5%; in assay [6], 84%. For the same compound, the growth in [7] was 85%; in assay [8], 97.3%; in assay [9], 84.1%; in [10], 91.8%.

For the compound `C/C(=N\NC(=O)CSc1nc2ccccc2c(=O)n1CCc1ccc(S(N)(=O)=O)cc1)c1ccccn1`, the growth in [1] is 22.8%; in assay [2], 30.9%; in assay [3], 22.8%; in assay [4], 39.8%; in [5], 19.5%; in assay [6], 20.8%. For the same compound, the growth in assay [7] is 45.5%; in assay [8], 12.5%; in [9], 73.7%; in [10] it was 74.4%.

With `CCCCOc1ccc(/C(C)=N/Nc2cc(C)nc3ccc(Br)cc23)cc1`, the growth in assay [1] is -8.75% (active); in assay [2], 57.9%; in assay [3], 88.4%; in [4], 113%; in assay [5], 101%; in assay [6], 89.4%. The growth in [7] is 85.7%; in assay [8] it was 101%; in assay [9], 96.6%; in [10], 99.2%.

In the case of `COc1ccc(C(=O)c2nc3ccccc3n2CC(=O)c2ccc(F)cc2)cc1`, the growth in assay [1] was 41.8%; in [2] it was 81.8%; in [3], 89.5%; in assay [4], 82.5%; in assay [5], 73.8%; in assay [6] it was 116%. Further, the growth in assay [7] is 86.6%; in assay [8], 84.1%; in assay [9], 103%; in assay [10], 58.3%.

Consider `O=C(/C=C(O)/C=C/c1ccc(SC(F)(F)F)cc1)/C=C/c1ccc(SC(F)(F)F)cc1`, for which the growth in assay [1] is 40.8%; in assay [2], 38.9%; in assay [3], 96%; in [4], 118%; in assay [5], 97.3%; in assay [6], 119%. The growth was 80.6% in assay [7], 88% in assay [8], 98.2% in assay [9] and 104% in [10].

As for `Cc1ccc(-c2csc(NC(=O)CSc3nc(-c4ccccc4)cc(=O)[nH]3)n2)cc1`, the growth in assay [1] is 101%; in [2], 78.3%; in assay [3], 94.2%; in assay [4], 95.8%; in assay [5], 105%; in assay [6], 92.4%. Further, the growth in assay [7] was 77.2%; in [8] it was 101%; in assay [9], 90.6%; in [10], 93.4%.

Regarding `COc1ccc(C/C(=C(\C)c2ccc(OCCN3CCCC3)cc2)c2ccc(OCCN3CCCC3)cc2)cc1`, the growth was -32.6% (active) in [1]; -20.6% (active) in assay [2]; 64.9% in assay [3]; 77.8% in assay [4]; 81.5% in assay [5]; 90.8% in [6]. Besides, the growth in assay [7] is 64.1%; in assay [8] it was 29%; in assay [9], 66.7%; in assay [10], 78.3%.

Regarding `COc1cc2oc(-c3cccc(C(=O)Nc4ccc5c(c4)OCO5)c3)cc(=O)c2c(O)c1OC`, the growth in [1] is 75.9%; in assay [2], 79.8%; in assay [3] it was 30.6%; in assay [4] it was 88.9%; in [5], 0.0679% (active); in assay [6] it was 91.4%. The growth was 81.6% in assay [7], 89.5% in [8], 72.7% in [9] and 70.6% in assay [10].

Turning to `O=C1OC(Cc2ccccc2)C1c1ccccc1` (stereo not given), the growth in assay [1] is 104%; in [2] it was 109%; in assay [3], 100%; in [4], 98.9%; in assay [5], 109%; in assay [6], 121%. The growth in assay [7] is 101%; in assay [8], 110%; in assay [9] it was 107%; in [10], 105%.

For the compound `COc1cc(C2C3CC4CCCC[C@H]4N3[C@@]3(C(=O)Nc4cc(Cl)ccc43)C2C(=O)c2nc3ccccc3[nH]2)cc(OC)c1OC` (stereo not given in full), the growth in [1] is 38.3%; in assay [2], 23.6%; in assay [3], 70.7%; in assay [4], 73.7%; in assay [5] it was 56.3%; in [6], 94.3%. Moreover, the growth is 62.1% in assay [7], 69.7% in assay [8], 74% in assay [9] and 66.8% in assay [10].

Take `COc1ccc(C(=O)Nc2cccc(C3CCc4c(cc(OC)c(OC)c4OC)O3)c2)cc1` (stereo not given): the growth was 21.6% in assay [1]; 23.9% in assay [2]; 55.6% in assay [3]; 91.1% in [4]; 47.4% in assay [5]; 51.6% in assay [6]. Besides, the growth in assay [7] is 52%; in assay [8] it was 35.3%; in [9], 38.9%; in assay [10] it was 38.5%.

Regarding `CCOC(=O)c1cc(C(=O)c2ccc(Br)cc2)n2ccc(/C=C/c3cc[n+](CC(=O)c4ccc(OC)cc4)cc3)cc12`, the growth in assay [1] is -2.64% (active); in [2], 45.7%; in assay [3], 59.9%; in [4], 102%; in assay [5], 86.7%; in assay [6] it was 114%. Further, the growth in assay [7] was 86%; in assay [8], 102%; in [9], 129%; in [10] it was 87.5%.

Consider `Nc1nc(Nc2ccccc2SSc2ccccc2Nc2nc(N)nc(-c3ccc(C(F)(F)F)cc3)n2)nc(-c2ccc(C(F)(F)F)cc2)n1`, for which the growth in assay [1] is -5.23% (active); in assay [2], 43.6%; in assay [3], 56%; in assay [4] it was 104%; in [5], 82%; in [6], 104%. Moreover, the growth in assay [7] is 69.7%; in assay [8], 80.5%; in [9], 78.7%; in [10] it was 56.4%.

Take `CCCCCCCCCCCCCCCC[N+]1(C)CCN(SN2CC[N+](C)(CCCCCCCCCCCCCCCC)CC2)CC1`: the growth in [1] was 26.8%; in [2], 26.3%; in assay [3], 67.2%; in assay [4], 50%; in assay [5] it was 74.6%; in assay [6], 124%. The growth in [7] is -18.9% (active); in assay [8], 59.7%; in assay [9] it was 88.2%; in [10] it was 96.3%.

As for `CCCOc1ccc(/C=N/Nc2cc(C)nc3ccc(Cl)cc23)cc1`, the growth was -35.5% (active) in assay [1]; -20.2% (active) in assay [2]; -44.6% (active) in assay [3]; 96.3% in assay [4]; 48.5% in assay [5]; 89.1% in assay [6]. Further, the growth in [7] was 42.1%; in [8] it was -27.5% (active); in assay [9] it was 89%; in assay [10], 82.4%.

With `[O-][n+]1c(Cl)cc(Cl)c2ccccc21`, the growth in assay [1] is 89.2%; in assay [2], 95%; in [3], 87.4%; in assay [4] it was 101%; in [5], 101%; in [6], 94.4%. The growth was 104% in assay [7], 93.7% in assay [8], 92.2% in assay [9] and 101% in assay [10].

On to `C=C1C(=O)O[C@H]2[C@H]1CC/C(COC(=O)NCc1c[nH]c3ccc(F)cc13)=C\CC[C@@]1(C)O[C@@H]21`, for which the growth is 13% in assay [1]; -24.4% (active) in assay [2]; 0.654% (active) in assay [3]; -30.6% (active) in [4]; 11.9% in assay [5]; 93.7% in assay [6]. In addition, the growth in assay [7] was -46.7% (active); in [8] it was -75.6% (active); in [9], 50%; in assay [10] it was 59.7%.

In the case of `O=C(Nc1ccc(NC(=O)c2cc(=O)[nH]c3ccccc23)cc1)Nc1cccc(Cl)c1`, the growth in assay [1] is 36.2%; in assay [2], 96.3%; in [3] it was 85.9%; in assay [4], 87.9%; in assay [5], 78.8%; in assay [6], 74.8%. For the same compound, the growth in assay [7] was 69%; in assay [8] it was 89.2%; in [9], 93.5%; in assay [10], 94.9%.
